The panel holds about 83,000 compounds, 20% with a hit somewhere; the sample as a whole holds those more often.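 Plates (96-well) were seeded with cells, treated with compound at one concentration, and incubated for 48 hours before percent growth was determined.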 Calls of active or inactive are those of the source. Rule for the calls: active = growth percent below 10; inactive = the rest.
Experiments:
Assay in all cases: NCI-60 one-dose screen, 48 h (100 = growth as untreated, 0 = no growth, -100 = all killed)
Conditions in all cases: 10 µM unless noted
SK-MEL-2 melanoma = tested on: SK-MEL-2 melanoma
EKVX NSCLC = tested on: EKVX NSCLC
SN12C renal = tested on: SN12C renal
UO-31 renal = tested on: UO-31 renal
TK-10 renal = tested on: TK-10 renal
ACHN renal = tested on: ACHN renal
CAKI-1 renal = tested on: CAKI-1 renal
A498 renal = tested on: A498 renal
CCRF-CEM leukemia = tested on: CCRF-CEM leukemia
MOLT-4 leukemia = tested on: MOLT-4 leukemia

Measured: growth

O=C(Nc1ccc(Oc2cccc(Cl)c2)c(Cl)c1)c1cccnn1
inactive: SK-MEL-2 melanoma 102% | EKVX NSCLC 87.3% | SN12C renal 83.2% | UO-31 renal 64.9% | TK-10 renal 75% | ACHN renal 97.9% | CAKI-1 renal 80.8% | A498 renal 87.4% | CCRF-CEM leukemia 84% | MOLT-4 leukemia 80.1%

Cc1ccc(S(=O)(=O)c2nc(-c3ccccc3)oc2SCC(N)=O)cc1
inactive: SK-MEL-2 melanoma 94.3% | EKVX NSCLC 95.8% | SN12C renal 106% | UO-31 renal 85.5% | TK-10 renal 85.7% | ACHN renal 99.5% | CAKI-1 renal 87.3% | A498 renal 80.3% | CCRF-CEM leukemia 102% | MOLT-4 leukemia 90.6%

COc1ccc(Cl)cc1Nc1nc(C(F)(F)F)ccc1C(=O)N/N=C/c1ccc([N+](=O)[O-])cc1
inactive: TK-10 renal 10.5%
active: SK-MEL-2 melanoma -8.38% | EKVX NSCLC 0.805% | SN12C renal 5.05% | UO-31 renal -1.49% | ACHN renal -9.86% | CAKI-1 renal 4.56% | A498 renal 3.24% | CCRF-CEM leukemia 9.15% | MOLT-4 leukemia 2.93%

Clc1ccc(Nc2ncc(Cc3cccc(Cl)c3Cl)s2)cc1
inactive: SK-MEL-2 melanoma 101% | EKVX NSCLC 97.9% | SN12C renal 90.8% | UO-31 renal 72.5% | TK-10 renal 98.3% | ACHN renal 97.5% | CAKI-1 renal 87.7% | A498 renal 93.7% | CCRF-CEM leukemia 94% | MOLT-4 leukemia 86.7%

O=C1CCCC1[n+]1ccccc1 (stereo not given)
inactive: SK-MEL-2 melanoma 85.3% | EKVX NSCLC 92.6% | SN12C renal 104% | UO-31 renal 90% | TK-10 renal 79.4% | ACHN renal 105% | CAKI-1 renal 92.4% | A498 renal 126% | CCRF-CEM leukemia 105% | MOLT-4 leukemia 113%

COc1ccc2c(c1)oc1c(C)c3c(c(C)c12)C(=O)N(CCOS(C)(=O)=O)C3=O
inactive: SK-MEL-2 melanoma 101% | EKVX NSCLC 107% | SN12C renal 94% | UO-31 renal 88.2% | TK-10 renal 124% | ACHN renal 97.1% | CAKI-1 renal 95.4% | A498 renal 129% | CCRF-CEM leukemia 100% | MOLT-4 leukemia 94.7%

c1csc(-c2cn3nc(-c4c[nH]c5ccccc45)sc3n2)c1
inactive: SK-MEL-2 melanoma 37.2% | EKVX NSCLC 36% | SN12C renal 34.2% | UO-31 renal 30.7% | TK-10 renal 50.5% | ACHN renal 42.2% | CAKI-1 renal 29.8% | A498 renal 20.8% | CCRF-CEM leukemia 10.7% | MOLT-4 leukemia 27.2%

CCN(CC)CCN1C(=O)c2c(c3c4ccccc4[nH]c3c3ccc4ccccc4c23)C1=O
active: SN12C renal -89.2% | TK-10 renal -86.2% | CCRF-CEM leukemia -8.15% | MOLT-4 leukemia -29.5%
inactive: SK-MEL-2 melanoma 97.7% | EKVX NSCLC 18.6% | UO-31 renal 14.3% | ACHN renal 36.6% | CAKI-1 renal 50.7% | A498 renal 35.1%

CN(C)CCCNC(=O)c1cncnc1Nc1ccc2c(ccn2Cc2cccc(F)c2)c1
inactive: SK-MEL-2 melanoma 107% | EKVX NSCLC 96.6% | SN12C renal 84.9% | UO-31 renal 71.5% | TK-10 renal 103% | ACHN renal 102% | CAKI-1 renal 83.7% | A498 renal 32.7% | CCRF-CEM leukemia 67% | MOLT-4 leukemia 72%

c1ccc(-c2ccc3c(c2)C2(CCNCC2)CN3)cc1
inactive: SK-MEL-2 melanoma 93.4% | EKVX NSCLC 75.9% | SN12C renal 98.7% | UO-31 renal 66.1% | TK-10 renal 125% | ACHN renal 93% | CAKI-1 renal 93% | A498 renal 104% | CCRF-CEM leukemia 112% | MOLT-4 leukemia 85.7%

C(=C(\C1=NCCN1)n1ccc2ccccc21)/c1ccccc1
inactive: SK-MEL-2 melanoma 106% | EKVX NSCLC 92.8% | SN12C renal 98.3% | UO-31 renal 62.4% | TK-10 renal 89.2% | ACHN renal 95.9% | CAKI-1 renal 80.7% | A498 renal 102% | CCRF-CEM leukemia 100% | MOLT-4 leukemia 97.8%

O=c1oc2c(cc1-c1ccccc1)c[n+]([O-])c1ccccc21
inactive: SK-MEL-2 melanoma 109% | EKVX NSCLC 98.1% | SN12C renal 97.2% | UO-31 renal 90.4% | TK-10 renal 107% | ACHN renal 97.3% | CAKI-1 renal 90.6% | A498 renal 105% | CCRF-CEM leukemia 101% | MOLT-4 leukemia 102%

CCCc1cc(=O)oc2c(C(=O)CC(C)C)c(O)c(CC=C(C)C)c(O)c12
active: A498 renal -16.3%
inactive: SK-MEL-2 melanoma 14.1% | EKVX NSCLC 13.7% | SN12C renal 11.6% | UO-31 renal 20% | TK-10 renal 27.4% | ACHN renal 27.5% | CAKI-1 renal 11.1% | CCRF-CEM leukemia 12.9% | MOLT-4 leukemia 19.1%

C/C(Cc1ccc(Cl)cc1)=C(\c1ccc(OCCN2CCCCCC2)cc1)c1ccc(OC(=O)c2ccccc2)cc1
active: CCRF-CEM leukemia -4.75% | MOLT-4 leukemia 9.42%
inactive: SK-MEL-2 melanoma 77.4% | EKVX NSCLC 78.8% | SN12C renal 11.2% | UO-31 renal 24% | TK-10 renal 67% | ACHN renal 68.9% | CAKI-1 renal 52.6% | A498 renal 76.1%

C=C(C)[C@@H]1CC[C@]2(C(=O)N3CCN(C)CC3)CC[C@]3(C)[C@H](CC[C@@H]4[C@@](C)(CCC(=O)O)[C@H](C(=C)C)CC[C@]43C)[C@@H]12
inactive: SK-MEL-2 melanoma 92.2% | EKVX NSCLC 86% | SN12C renal 85.9% | UO-31 renal 50.5% | TK-10 renal 94.3% | ACHN renal 82.8% | CAKI-1 renal 63.1% | A498 renal 53% | CCRF-CEM leukemia 70.7% | MOLT-4 leukemia 61.2%

CC1=C2[C@@H](CC1)[C@]1(C)O[C@@](C3CCNCC3)(C[C@H]1OC(=O)CO)[C@H]2OC(=O)/C=C/c1ccccc1
inactive: SK-MEL-2 melanoma 106% | EKVX NSCLC 91.8% | SN12C renal 53.1% | UO-31 renal 60.1% | TK-10 renal 97.3% | ACHN renal 47% | CAKI-1 renal 49.1% | CCRF-CEM leukemia 78.9% | MOLT-4 leukemia 78.1%
active: A498 renal 9.48%

CCn1cc(C(=O)N/N=C/c2cccc(F)c2)c(=O)c2cc(F)c(N3CCNC(C)C3)c(F)c21 (stereo not given)
inactive: SK-MEL-2 melanoma 104% | EKVX NSCLC 50.7% | UO-31 renal 20.6% | TK-10 renal 101% | ACHN renal 74.4% | CAKI-1 renal 66.7% | A498 renal 99.2%
active: SN12C renal -4.46% | CCRF-CEM leukemia -47% | MOLT-4 leukemia -26%

Cn1cc(-c2nc3c(F)cc4[nH]ncc4c3c3c2CCCC3)c(C(F)(F)F)n1
active: A498 renal -15.1% | CCRF-CEM leukemia -8.03% | MOLT-4 leukemia -18.9%
inactive: SK-MEL-2 melanoma 49.2% | EKVX NSCLC 38.3% | SN12C renal 49.4% | UO-31 renal 18.1% | TK-10 renal 24.7% | ACHN renal 28.4% | CAKI-1 renal 18.6%

CCOC(=O)c1ccc[nH]1
inactive: SK-MEL-2 melanoma 99.3% | EKVX NSCLC 97.1% | SN12C renal 105% | UO-31 renal 91.8% | TK-10 renal 98.3% | ACHN renal 90.4% | CAKI-1 renal 74.3% | A498 renal 101% | CCRF-CEM leukemia 92.1% | MOLT-4 leukemia 102%

C[C@@H]1NC(=O)[C@H](Cc2ccccc2)N(Cc2cccnc2)C1=O
inactive: SK-MEL-2 melanoma 96.7% | EKVX NSCLC 109% | SN12C renal 93.6% | UO-31 renal 89% | TK-10 renal 95% | ACHN renal 97.3% | CAKI-1 renal 90.2% | A498 renal 63.5% | CCRF-CEM leukemia 109% | MOLT-4 leukemia 101%

CS(=O)(=O)Nc1cc(-c2ccc3ncnc(Nc4ccc5c(cnn5Cc5ccccc5F)c4)c3c2)cnc1Cl
inactive: SK-MEL-2 melanoma 15.3% | EKVX NSCLC 52.2% | SN12C renal 23.3% | UO-31 renal 43.2% | TK-10 renal 30.6% | ACHN renal 59% | CAKI-1 renal 27.3% | CCRF-CEM leukemia 31.1% | MOLT-4 leukemia 16.4%
active: A498 renal -14.1%

COc1ccc2cc(C(=O)N3CCC([C@@H](C)C(=O)NCc4ccc5c(c4)OCO5)CC3)[nH]c2c1
inactive: SK-MEL-2 melanoma 63.6% [50 µM] | EKVX NSCLC 73.4% [50 µM] | SN12C renal 53.2% [50 µM] | UO-31 renal 41.5% [50 µM] | TK-10 renal 27.1% [50 µM] | ACHN renal 29.4% [50 µM] | CAKI-1 renal 60.3% [50 µM] | A498 renal 80.4% [50 µM] | CCRF-CEM leukemia 85.8% [50 µM] | MOLT-4 leukemia 78.2% [50 µM]

CCCCNC(=O)c1ccc2c(c1)nc(-c1ccccc1)n2C1CCCCC1
inactive: SK-MEL-2 melanoma 101% | EKVX NSCLC 88.4% | SN12C renal 102% | UO-31 renal 79.1% | TK-10 renal 130% | ACHN renal 102% | CAKI-1 renal 109% | A498 renal 101% | CCRF-CEM leukemia 86.5% | MOLT-4 leukemia 94.6%

CN1C(=O)/C(=C/c2ccc(C(=O)Nc3ncc(Cc4cccc(C(F)(F)F)c4)s3)cc2)SC1=S
active: CCRF-CEM leukemia 7.85%
inactive: SK-MEL-2 melanoma 56.7% | EKVX NSCLC 37.1% | SN12C renal 73.4% | UO-31 renal 51.1% | TK-10 renal 47.5% | ACHN renal 32.4% | CAKI-1 renal 22% | A498 renal 35.6% | MOLT-4 leukemia 46.8%
